# Screening results deposited in PubChem by National Center for Advancing Translational Sciences (NCATS).
# Only some compounds are listed: those with a hit (about 2.4% of all), similar ones and a draw of the others.
# D2 ag-1: D2 dopamine receptor (human) agonism; P14416; HEK293 T-REx D2 cells, calcium flux agonist mode; activation, % at 2 µM; actives 0.53% (n = 340,000); AID 485358;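 active = activation over 3 SD above normal in the single-dose calcium agonist read, cut at about 30% in these data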; also: 0% is about no effect
# Target sequence (P14416 whole entry, looked up): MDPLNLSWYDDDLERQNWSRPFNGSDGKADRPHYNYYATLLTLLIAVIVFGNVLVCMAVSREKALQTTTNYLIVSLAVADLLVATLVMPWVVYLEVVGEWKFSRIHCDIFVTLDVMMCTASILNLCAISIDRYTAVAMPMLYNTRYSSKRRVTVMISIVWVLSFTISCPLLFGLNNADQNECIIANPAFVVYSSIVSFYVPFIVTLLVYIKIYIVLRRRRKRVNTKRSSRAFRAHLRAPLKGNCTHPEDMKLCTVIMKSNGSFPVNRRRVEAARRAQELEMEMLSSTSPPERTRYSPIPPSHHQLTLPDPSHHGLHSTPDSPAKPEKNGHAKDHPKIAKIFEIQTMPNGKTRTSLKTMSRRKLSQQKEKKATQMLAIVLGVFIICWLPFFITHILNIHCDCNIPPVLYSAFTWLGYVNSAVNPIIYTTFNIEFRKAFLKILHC
#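 In this primary screen, compounds producing a positive calcium signal within 180 s of addition to tetracycline-induced, force-coupled HEK293 Trex D2 cells are flagged; cells are dye-loaded with a no-wash calcium kit beforehand.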
# D2 PAM-1: potentiates the human D2 dopamine receptor allosterically; P14416; DiscoveRx D2 beta-arrestin cells, luminescence, 90 min; 100% = 57 uM dopamine signal; potentiation, % (concentration not given with the values); actives 0.23% (n = 360,000); in the data active = potentiation above about 50%
#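 PathHunter beta-arrestin assay in DiscoveRx D2 cells. Compounds were added with an EC20 of dopamine (50 nM final) for 90 min at 37 deg C. Luminescence was read 1 h after detection reagent, with 57 uM dopamine as the EC100 control.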
# D2 PAM-2: positively modulates the human D2 dopamine receptor allosterically | P14416 | HEK293 T-REx D2, calcium flux, EC20 dopamine potentiation | potentiation, % at 10 µM | actives 0.34% (n = 340,000) | AID 485347;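 active = potentiation over 3 SD above the plate norm, cut at about 30% in these data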; also: 0% is about no effect
#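 Potentiation of an EC20 dopamine calcium response is measured in a force-coupled, tetracycline-inducible Hek293 Trex D2 line. Compound-only kinetic reads over 180 s flag agonists before dopamine addition.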
# D2 antag: antagonists of human D2 dopamine receptor; P14416; HEK293 TREx D2 cells, calcium flux, dopamine EC80; inhibition, % at 10 µM; actives 2% (n = 340,000); AID 485344; in the data active = inhibition above about 30%; inactive = below that, where a call was filed; also: 0% is about no effect
#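 Cells plated overnight at 30 C with tetracycline; no-wash calcium dye, 30–90 min RT; 10 s baseline; compound pinned; 180 s read; EC80 dopamine added; another 180 s read.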
# D2 ag-2: agonists of human D2 dopamine receptor (beta-arrestin) | P14416 | DiscoveRx PathHunter D2 beta-arrestin, luminescence, 90 min; 100% = 57 uM dopamine signal | activation, % (test concentration not listed) | actives 0.084% (n = 360,000); in the data active = activation above about 40%
#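 DiscoveRx PathHunter D2 beta-arrestin cells (2,100/well) attached overnight, then compound-stimulated 90 min at 37 C in HBSS/10 mM HEPES/0.1% Tween-20 buffer; beta-galactosidase complementation read by luminescence after 1 h at ambient temperature. Dopamine 57 uM final (EC100) as control.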
# Numbers without * were called inactive; / = no result shown; ! = a repeat was not active.
SMILES,D2 ag-1,D2 PAM-1,D2 PAM-2,D2 antag,D2 ag-2
C=CCN1CCc2c(cc(O)c(O)c2Br)[C@@H](c2ccccc2)C1,/,66*,/,/,59*
COc1ccc(OC)c(CNC(=O)Cc2ccc(NC(=O)N3CCCCc4ccccc43)cc2)c1,1,/,4,/,/
Nc1nc(NCCO)nc(N2CCCCCC2)c1[N+](=O)[O-],1,4,3,-6,1
O=C(c1ccc(NC(=O)C2(c3ccccc3)CCOCC2)cc1)N1CCOCC1,-1,-2,7,32*,-1
N#CC[C@H](Cc1ccccc1)N1CCN(Cc2ccccc2)CCC1=O,1,-4,0,11,0
CCOc1ccc(C(=O)N2CCN(C(=O)c3ccco3)CC2)cc1OCC,0,9,6,-3,2
CC1CCC2(CC1)NC(=O)N(NC(=O)c1cccc(N(C)C)c1)C2=O (stereo unspecified),0,-1,-9,33*,2
O=C(c1cc(-c2ccccc2Cl)on1)N1CCN(C(=O)c2ccco2)CC1,0,-18,-1,4,-2
Cc1cc(NC(=O)CSc2nc(-c3ccco3)cc(C(F)(F)F)n2)no1,2,-18,-2,36*,-4
COC(=O)C1=C(O)/C(=C\c2cc(C)n(-c3ccccc3C)c2C)N=C1C,0,-23,13,32*,0
COc1ccc(Cn2c(C3CCCCC3)nc3c(c(=O)c4ccccc4n3C)c2=O)cc1,5,-16,-3,42*,-3
COc1ccc(NC(=O)CCCc2nc(-c3ccco3)no2)c(OC)c1,3,/,/,/,/
Cc1cc2nc(C3CCCCC3)c(Cc3cccc(F)c3)n2c(C)c1Br,/,0,/,/,-4
CCCN1CCN(CCCNC(=O)c2cc3c(=O)oc4ccc(C)cc4c3s2)CC1,0,-11,34*,5,-2
COc1ccc(OC)c(CNc2nc3ccccc3n2CCN2CCCCC2)c1,0,-19,-21,34*,-5
O=C(COc1ccccc1)N1CCN(c2ccccc2)CC1,1,-10,1,30*,-2
N#C/C(=C\C=C\c1ccccc1)C(=O)NCc1ccco1,-1,5,-5,37*,-2
COc1cccc(CNC(=O)C2CCCN(c3nn4cc(-c5ccc(C)cc5)nc4s3)C2)c1 (stereo unspecified),/,/,2,/,/
O=C(CSCc1ccccc1Cl)N1CCN(c2ccc(Cl)cc2)CC1,0,/,6,/,/
O=C(CSc1nccc(=O)[nH]1)Nc1ccc(S(=O)(=O)N2CCOCC2)cc1,0,-2,5,31*,-1
CC1CCN(c2ccc(C(F)(F)F)cc2N)CC1,0,-8,0,8,-1
CCOc1ccccc1CNC(=O)C1CCN(S(=O)(=O)c2ccc3c(ccn3C)c2)CC1,-1,/,-8,/,/
COC(=O)c1ccc(CN2CCC(CO)(Cc3cccc(OC)c3)CC2)cc1,-1,-15,-12,37*,0
CC(C)c1ccc(NC(=O)Cc2cn(C)c3ccccc23)cc1,0,-9,-8,49*,-4
O=C(CCS(=O)(=O)c1cc2c3c(c1)CCN3C(=O)CC2)NCc1ccc(F)cc1,/,/,-4,/,/
SMILES,D2 ag-1,D2 PAM-1,D2 PAM-2,D2 antag,D2 ag-2
Cc1cccc(NC(=O)CSc2nc3c(oc4ccccc43)c(=O)n2-c2ccccc2)c1C,1,/,13,/,/
CC(C)c1nc(C#N)c(NCCCn2ccnc2)o1,0,-10,-16,43*,-4
Cc1ccc(N2CCN(C(=O)c3cn(C)c4ccc(S(=O)(=O)N(C)C)cc4c3=O)CC2C)cc1 (stereo unspecified),0,/,2,/,/
COc1ccc(C(=O)Nc2cccc3c2CCCC3)cc1,0,-1,-6,-7,1
CC(C)Cn1cnc2c(c(-c3ccccc3)c(-c3ccccc3)n2Cc2ccco2)c1=N,2,-27,-5,46*,-4
Cc1ccc(C(=O)N[C@@H](C)CN2C3=NC[C@H](C)N3C[C@H]2Cc2ccc(O)cc2)cc1Br,0,/,1,6,/
CCOc1ccc(OCCn2nnc3ccccc3c2=O)cc1,-1,-5,52*,7,4
O=C(Nc1ccc(Oc2ccccc2)cc1)c1ccc2nc([C@@H]3O[C@H](CO)[C@H](O)[C@H](O)[C@H]3O)[nH]c2c1,/,-4,/,/,2
O=C(CCn1c(=O)c2cccn2c2ccccc21)Nc1ccc(F)cc1,1,-22,5,61*,-4
C/C(=N\NC(=O)c1ccc(Br)cc1)c1cccc(NC(=O)c2cccnc2)c1,-2,-3,-18,32*,0
Cc1ccc(CNC(=O)c2c(C)oc3ncnc(N4CCOCC4)c23)cc1,0,/,-9,/,/
CC1CCc2onc(C(=O)N3CCN(c4ccc(Cl)cc4)CC3)c2C1 (stereo unspecified),-1,/,-9,/,/
COc1ccccc1CN1C(=O)[C@@H]2C(CCC(N)=O)NC3(C(=O)Nc4c3ccc(Cl)c4C)[C@@H]2C1=O (stereo partly specified),0,0,32*,-3,-1
COc1ccc(-c2noc(N3CCC(C(=O)NCc4ccccc4Cl)CC3)n2)cc1,1,-3,14,48*,-2
CN(C(=O)CN1CCN(c2cnn(-c3ccccc3)c(=O)c2Cl)CC1)C1CCS(=O)(=O)C1 (stereo unspecified),0,7,-4,33*,-2
Cc1ccc(C)c(CNC(=O)c2sc3ncnc(N(C)C4CCCCC4)c3c2C)c1,0,/,6,/,/
CC1CCN(CCCOc2ccc(OCc3ccccc3)cc2)CC1,2,-37,-18,8,-9
CCN1CCCC1CNC(=O)c1ccc(Sc2ccc(F)cc2)c([N+](=O)[O-])c1 (stereo unspecified),1,-18,-28,35*,-5
CCCC(=O)N1CCc2cc(-c3nc(N)sc3C)ccc21,0,-9,-1,15,-1
CC1=NN(c2ccccc2)C(c2ccco2)C1 (stereo unspecified),/,-6,/,/,-6
COc1ccccc1N1CCN(CCCNC(=O)C2CCCN(c3ncnc4c3nc3n4CCCCC3)C2)CC1 (stereo unspecified),0,-17,5,76*,-5
COC(=O)c1ccc(NC(=O)CSc2nnnn2C2CCCCC2)cc1,0,-9,-1,42*,7
CC1=[N+](C)c2ccc3ccccc3c2C1(C)C,-1,1,10,-8,1
Nc1nonc1C(=O)N/N=C/c1cc(Br)ccc1O,12,0,7,1,1
Cc1cc(Br)ccc1NC(=O)CNC(=O)CNc1cccc([N+](=O)[O-])c1,0,-28,-11,31*,0
CCOc1ccc(CN(C)c2nc(-c3cccnc3)nc3ccccc23)cc1OC,0,-6,-14,36*,0
